Most compounds without a hit are left out; they make up all but 2.8% or so of the library.
S16 F2sN tox: toxic to S16 Pmp22-F2sN Schwann cells | S16 Pmp22-F2sN Schwann cells viability, CellTiter-Glo, 24 h | Potency, µM (series often up to 57.5 µM), without a hit: at the top dose activity change, negative = cytotoxicity, hits mostly cytotoxic | actives 0.48% (n = 43,000); further: potency means the concentration at half of the fitted maximal effect; on the % scale 0 is the no-effect control and ±100 the full control effect; nearly all actives have a fitted effect of over 65% in size
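S16 Schwann cells carrying the Pmp22-F2sN reporter, seeded in 1536-well format, were exposed to library compounds for 24 h at 37C. Viability was read as CellTiter-Glo luminescence after 15 min at room temperature.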
mTORC1 inh: reduces mTORC1 signaling in Tsc2 and p53 null MEF cells; Tsc2-/- p53-/- MEF, phospho-rpS6 immunofluorescence/PI, 24 h; Potency, µM (series often up to 38.3 µM), for inactives: top-dose activity change, negative = inhibition, most hits filed as inhibitors; actives 0.78% (n = 44,000); AID 493208;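 further: potency means the concentration at half of the fitted maximal effect; plate controls were DMSO for no effect and rapamycin for full effect; nearly all actives have a fitted effect of over 50% in size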
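Compounds act on Tsc2-/-, p53-/- fibroblasts carrying an empty vector for 24 h before fixation and dual staining for phospho-S6 and DNA (propidium iodide). Values are percentages of cells above a rapamycin-defined pS6/PI threshold.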
TSG101-PTAP inh: TSG101-PTAP interaction inhibition, HIV-1 budding; Fluorescence polarization, FITC-PTAP peptide/Tsg101, 20 min; Potency, µM (series often up to 115 µM), usual class: inhibitors; 44,000 tested, under 10 active; further: potency means the concentration at half of the fitted maximal effect; 0% is about no effect
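Fluorescence polarization: Tsg101 binding domain (10 uM final) in 10 mM HEPES pH 7.5, 0.15 M NaCl, 0.01% Tween 20, 3 mM EDTA, 0.1 mM TCEP; compounds pinned; FITC-PTAP peptide 50 nM final; 20 min, r.t.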
GALK inhibitor: GALK (human) enzyme inhibition; recombinant GALK, Kinase-Glo ATP luminescence, 1 h; P51570; 44,000 tested, under 10 active; AID 1347072; Potency, µM (top dose mostly 57.5 µM), for inactives: at the highest dose activity, negative = inhibition, actives largely listed as inhibitors;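 further: plate controls were full GALK reaction for no effect and reaction lacking GALK for full effect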
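Compounds were pinned into ATP buffer, then GALK-galactose mix was added (final 5 nM enzyme, 35 uM ATP, 100 uM galactose, pH 8.0). After 1 h at room temperature, Kinase-Glo Plus was added and luminescence read.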
PMP22 txn: modulates PMP22 transcription in S16 Schwann cells; AID 1508649; Potency, µM (titrated, usually from 57.5 µM), for inactives: at the top dose activity change, negative = inhibition, most hits filed as inhibitors; actives 2% (n = 43,000); S16 Pmp22-F2sN Schwann cells (luciferase reporters placed in the Pmp22 gene), FLuc/NLuc coincidence luminescence, 24 h; active means clear falling dose curves in both reporters; inconclusive means both reporters move, but less clearly or upward; inactive means either reporter flat; the % is the NLuc reporter signal; further: potency means the concentration at half of the fitted maximal effect; on the % scale 0 is the no-effect control and ±100 the full control effect
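Schwann cells carrying the coincidence reporter were exposed to library compounds for 24 h at 37C, then lysed and read for FLuc and, after quenching, NLuc luminescence on a CCD imager.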
NLuc saturating: inhibits NanoLuc at saturating substrate, PMP22 counter-screen; Potency, µM (highest dose often 57.5 µM), for the others: at the highest dose activity change, negative = inhibition, hits mostly inhibitors; shares compounds with PMP22 txn; Secreted NLuc enzyme (filtered S16 cell medium), Nano-Glo luminescence; actives 4% (n = 690); further: potency means the concentration at half of the fitted maximal effect; on the % scale 0 is the no-effect control and ±100 the full control effect
NLuc Km ctr: counter-screen for PMP22 expression modulators: NanoLuc inhibition at Km | shares compounds with PMP22 txn | secreted NLuc enzyme, coelenterazine luminescence, Km conditions | Potency, µM (titrated, usually from 57.5 µM), for inactives: top-dose activity change, negative = inhibition, actives largely listed as inhibitors | actives 5% (n = 690) | AID 1508639; further: potency means the concentration at half of the fitted maximal effect; on the % scale 0 is the no-effect control and ±100 the full control effect
FLuc counter: counter-screen for PMP22 expression modulators: firefly luciferase inhibition | AID 1508640 | shares compounds with PMP22 txn | Potency, µM (doses to about 57.5 µM), inactives show top-dose activity, negative = inhibition, hits mostly inhibitors | 690 tested, under 10 active | purified P. pyralis FLuc, luminescence, 10 min; further: % of control where 0% means no effect
Target sequence (P08659 whole entry, looked up): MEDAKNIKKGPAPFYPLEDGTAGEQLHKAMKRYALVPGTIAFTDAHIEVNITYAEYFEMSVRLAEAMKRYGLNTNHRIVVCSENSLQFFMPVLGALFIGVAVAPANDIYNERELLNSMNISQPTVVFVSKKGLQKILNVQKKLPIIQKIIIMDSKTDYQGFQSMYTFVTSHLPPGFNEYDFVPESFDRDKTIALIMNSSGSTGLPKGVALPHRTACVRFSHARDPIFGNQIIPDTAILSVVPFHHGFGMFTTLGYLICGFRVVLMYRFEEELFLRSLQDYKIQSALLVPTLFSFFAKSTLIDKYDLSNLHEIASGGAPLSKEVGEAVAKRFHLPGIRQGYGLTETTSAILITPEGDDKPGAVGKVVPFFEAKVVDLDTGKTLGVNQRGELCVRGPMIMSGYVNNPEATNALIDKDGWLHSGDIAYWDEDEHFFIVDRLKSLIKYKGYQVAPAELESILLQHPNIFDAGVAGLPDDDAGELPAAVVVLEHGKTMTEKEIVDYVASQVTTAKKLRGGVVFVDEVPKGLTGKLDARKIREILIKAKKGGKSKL
S16 F2sN tox cnf: S16 Schwann cell cytotoxicity, confirmatory; shares compounds with PMP22 txn; S16 Schwann cells viability, CellTiter-Glo ATP luminescence, 24 h; Potency, µM (series often up to 57.5 µM), for the others: at the top dose activity change, negative = viability loss, actives largely listed as cytotoxic; actives 7% (n = 690); AID 1508641; further: potency means the concentration at half of the fitted maximal effect; on the % scale 0 is the no-effect control and ±100 the full control effect
PMP22 txn cnf: confirmation of modulators of PMP22 gene transcription in S16 cells; shares compounds with PMP22 txn; S16 Schwann cells Pmp22-F2sN, dual luciferase, 24 h; Potency, µM (highest dose often 57.5 µM), inactives show at the top dose activity change, negative = inhibition, usual class: inhibitors; actives 22% (n = 690); active means clear falling dose curves in both reporters; inconclusive means both reporters move, but less clearly or upward; inactive means either reporter flat; the % is the FLuc reporter signal; further: potency means the concentration at half of the fitted maximal effect
An asterisk follows results filed as active; i = inactive; ? = inconclusive; nt = not tested or not shown. Unless noted, the call rests on the fitted dose curve; in most records, active means well fitted curve in the direction sought with a large enough effect; inconclusive means small, poorly fitted or top-dose-only effect, or another doubt; inactive means no such curve, though single readings can be large; an effect the other way counts as inactive or inconclusive.

SMILES | S16 F2sN tox | mTORC1 inh | TSG101-PTAP inh | GALK inhibitor | PMP22 txn | NLuc saturating | NLuc Km ctr | FLuc counter | S16 F2sN tox cnf | PMP22 txn cnf
O=C(NCCSc1c(-c2ccc(Cl)cc2)[nH]c2ccccc12)c1ccc(S(=O)(=O)N2CCOCC2)cc1 | ? | -12.2% | i | -3.7% | -10.7% | nt | nt | nt | nt | nt
COc1ccc(NC(=O)Cn2c(=O)n(Cc3ccc(C(=O)NCc4ccccc4Cl)cc3)c(=O)c3ccccc32)cc1OC | -11.6% | -4.1% | i | -1.4% | -43.2% | nt | nt | nt | nt | nt
O=C(Cn1cc(C(=O)c2ccco2)c2ccccc21)Nc1ccccc1C(F)(F)F | -12.8% | -18.8% | i | 0.9% | 11.9µM* | -4.3% | 3.4% | 5.2% | 16.3% | 3.0%
Cc1c(C(=O)OC2CCC(C)CC2)[nH]c2c1C(=O)CC(c1ccccc1Cl)C2 (configuration not stated) | -27.8% | ? | i | 3.5% | 10.1µM* | ? | -5.0% | 6.4% | 10.2% | -22.6%
COc1cc(C2C(C(=O)OC(C)C)=C(C)N=C3SCCC(=O)N32)ccc1OCc1ccccc1 (configuration not stated) | -14.9% | 1.8% | i | 1.5% | 20µM* | -5.3% | 7.0% | -8.1% | ? | -25.2%
CCc1ccccc1Nc1cc(C(=O)NCCCN(C)C2CCCCC2)c2ccccc2n1 | ? | ? | i | 0.2% | 20µM* | -1.3% | 2.2% | -4.3% | ? | ?
COc1cccc(C(=O)NCC(c2ccc3c(c2)OCO3)N2CCN(C)CC2)c1 (configuration not stated) | 20.9% | -8.3% | i | 2.6% | -14.1% | nt | nt | nt | nt | nt
CCc1ccc(NC(=O)CCc2c(C)nc3nc(-c4cc(OC)cc(OC)c4)nn3c2C)cc1 | -1.9% | 2.8% | i | 0.7% | 4.3% | nt | nt | nt | nt | nt
O=C(NCC(c1cccnc1)N1CCc2ccccc21)c1ccc(Cl)cc1 (configuration not stated) | ? | 0.2% | i | 2.1% | -10.1% | nt | nt | nt | nt | nt
CCCC(=O)N(c1ccc2oc(C)c(C(C)=O)c2c1)S(=O)(=O)c1ccc(CC)cc1 | ? | -13.1% | i | 0.0% | 8.43µM* | -17.4% | 4.8% | -8.2% | -24.6% | ?
Cc1cccc(OCC(=O)Nc2ccc3nc(SCc4ccccc4)sc3c2)c1 | 27.9% | -4.2% | i | 2.8% | 16µM* | 3.3% | 4.4% | 1.0% | -0.8% | ?
CCN(CC)S(=O)(=O)c1ccc(C(=O)NCCSc2c(-c3ccc(OC)cc3)[nH]c3ccccc23)cc1 | -14.9% | -11.3% | i | -2.9% | 2.99µM* | -24.4% | -0.5% | -2.3% | -23.6% | -11.8%

Screens (PubChem BioAssay)
